Compounds without any hit were thinned out: in the full panel of roughly 83,000, 20% have a hit.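 How to read the values: 0–100, growth inhibition (40 = 60% inhibited); 0, no net growth; -100 to 0, cell death (-40 = 40% of starting cells died; -100 = all dead).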 A number with no mark means an inactive call. Activity calls are given as the source filed them. The calls were made as follows: active = growth percent below 10; inactive = the rest.
tested on: HL-60(TB) leukemia; assay: NCI-60 one-dose screen, 48 h (100 = growth as untreated, 0 = no growth, -100 = all killed); conditions: 10 µM unless noted

Point of comparison: `O=C(/C=C\c1ccc(O)c(O)c1)c1ccccc1O`, growth 11.6%. Against it:
- CCN(CC)CC(=O)Nc1c(C)ccc(N)c1C — higher, 74.2%
- COc1ccc(/C=C/C(=O)c2ccc(NC(=O)c3cc4cc5ccccc5nc4s3)cc2)cc1OC — higher, 92.5%
- c1ccc2c(-c3nccs3)c[nH]c2c1 — higher, 85.1%
- O=C(CCCOc1ccc(Br)cc1)Nc1ncc(Cc2ccc(F)cc2)s1 — higher, 34.7%
- COc1cc(C2CC(c3ccc(C)cc3)=NN2C=O)ccc1OCCN(C)C (stereo not given) — higher, 95.3%
- O=C(/C=C(\Nc1ccccc1)c1ccccc1)c1cn(-c2ccc([N+](=O)[O-])cc2)nn1 — higher, 114%
- COc1ccc2nc3ccccc3c(NCCNCC(C)O)c2c1 (stereo not given) — higher, 14.2%
- CCCCNC(=O)Oc1ccc(/C(=C(/C)Cc2ccc(OC)cc2)c2ccc(OCCN3CCCC3)cc2)cc1 — higher, 43.9%
- CCCn1ccnc1C(O)c1ccc(OCc2ccccc2)c(OC)c1 (stereo not given) — higher, 96.7%
- COc1ccc(N)c(N)c1 — higher, 84.9%
- N=c1sc2ccccc2n1CC(=O)O — higher, 114%
- C=COCCCCCCCCCCCCCCCCCC — higher, 73.8%
- COc1cc2oc(-c3cccc(NC(=O)Nc4ccc5c(c4)OCO5)c3)cc(=O)c2c(OC)c1OC — higher, 56.8%
- O=C(NCCNC(c1ccccc1)C(NCCNC(=O)c1ccccc1)c1ccccc1)c1ccccc1 (stereo not given) — higher, 68.3%
- Nc1cccc(C(=O)Nc2ccc3c(O)c(N=Nc4ccc(N=Nc5ccc(S(=O)(=O)O)cc5)cc4)c(S(=O)(=O)O)cc3c2)c1 — higher, 88.7%
- COc1ccc2nc3cc(Cl)ccc3c(Nc3ccc(O)cc3)c2c1 — higher, 44.2%
- CCOC(=O)/C=C\C(=O)NC(N)=O — higher, 74.9%
- CC(=O)[C@@H]1CC[C@]2(COS(=O)(=O)c3ccc(C)cc3)CC[C@]3(C)[C@H](CC[C@@H]4[C@@]5(C)CCCNC(C)(C)[C@@H]5CC[C@]43C)[C@@H]12 — higher, 28.1%
- CN(CCNc1ccc(C(=N)N)cc1)c1ccc(C(=N)N)cc1 — higher, 91%
- CCN(CC)c1cc(C)c(Cc2c(OC)ccc3ccccc23)cc1C — higher, 82.2%
- NCCN1CCNCC1 — higher, 97.6%
- CCN(CC)CCC(CNc1ccnc2cc(Cl)ccc12)c1ccccc1 (stereo not given) — higher, 58.5%
- CCOC(=O)CC1C(COC(=O)NC)OC(n2cnc3c(NC(=O)Nc4ccccc4)ncnc32)C1O[Si](C)(C)C(C)(C)C (stereo not given) — higher, 23.5%
- COc1ccc2[nH]c(O)c(N=NC(=O)c3oc4ccccc4c3C)c2c1 — higher, 53.9%
- O=[N+]([O-])c1cc(F)c2cccnc2c1O — higher, 72.9%
- O=C(Nc1nc2ccc(C(=O)N3CCN(/C=C/c4ccccc4)CC3)cc2s1)c1ccc(NCCc2ccccc2)c([N+](=O)[O-])c1 — higher, 80.5%
- CCN(CC)C(=O)c1cccnc1 — higher, 93.8%
- CN(C)c1ccc(C2CC(c3ccccc3)=NN2/C=C2\SC(=O)NC2=O)cc1 (stereo not given) — higher, 84.7%
- Cc1ccc(-c2nn(C)c(=O)c3noc(-c4ccc(C)cc4)c23)cc1 — higher, 29.3%

For `O=C(N/N=C/c1cc([N+](=O)[O-])ccc1O)c1cccc2ccccc12`, the growth was -14% (active).
For `COc1ccc(N2C(=O)/C(=C/C(Cl)=C/c3ccc([N+](=O)[O-])cc3)SC2=S)cc1`, the growth was -14% (active).
With `CC(C)(C)CC(C)(C)c1ccc(OCCOCC[N+](C)(C)Cc2ccccc2)cc1` the growth was -63.5% (active).
For `CCCCC/C=C\C/C=C/CCCCCCCCNC(=O)Nc1ccc([N+](=O)[O-])cc1`, the growth was 4.75% (active).
For `CC(C)(C)c1ccc(C(=O)Nc2sc3c(c2C(N)=O)CCC(=O)C3)cc1`, the growth was 3% (active).
In the case of `COc1cc(/C=N/NC(=O)c2cnn3c2NC(c2ccccc2)C3)ccc1OCc1ccccc1` (stereo not given), the growth is reported as -0.0884% (active).
`COC(=O)Nc1nc2ccc(C(=O)c3ccc(F)cc3)cc2[nH]1` was tested, and the growth was -70.4% (active).
For `COc1cc(NC(C)CCCN2C(=O)c3ccccc3C2=O)c2nccc(C)c2c1OC` (stereo not given), the growth was 9.5% (active).
For `OCC1OC(n2cnc3c(N/N=C\c4ccccn4)ncnc32)C(O)C1O` (stereo not given), the growth was 6.17% (active).

`O=C(NCc1ccco1)Nc1cccc2c(NC(=O)NCc3ccco3)cccc12` was tested, and the growth was 66.5% [100 µM].

From PubChem BioAssay (NCI)
